Drawing on article PMC3218832, this text covers binding signal for 14 sequences.

Targets include RELARELA (p65 homodimer) (Homo sapiens, UniProt Q04206 1-307); p50p50 homodimer (Homo sapiens, UniProt P19838 7-356); RELB subunit;p50 subunit (Homo sapiens;Homo sapiens, UniProt Q01201;P19838 120-401;7-356).
Assay in all cases: protein binding microarray; high values mean tight binding
Details in all cases: dsDNA, one strand shown

The target of the next test is T1, p52p52 homodimer (Homo sapiens, UniProt Q00653 4-332).
T1 sequence: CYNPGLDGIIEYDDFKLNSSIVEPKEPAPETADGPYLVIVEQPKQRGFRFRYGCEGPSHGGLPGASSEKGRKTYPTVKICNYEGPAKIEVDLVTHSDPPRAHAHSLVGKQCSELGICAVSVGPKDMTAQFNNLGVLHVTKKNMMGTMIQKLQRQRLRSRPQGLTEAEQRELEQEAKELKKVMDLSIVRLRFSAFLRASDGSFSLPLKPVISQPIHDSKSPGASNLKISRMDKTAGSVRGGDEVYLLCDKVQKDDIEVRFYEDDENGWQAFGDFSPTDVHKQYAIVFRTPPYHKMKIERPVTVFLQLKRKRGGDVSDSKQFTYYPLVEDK

Test [1] deals with RELA (p65) subunit of heterodimer;p50 subunit (Homo sapiens;Homo sapiens, UniProt Q04206;P19838 1-307;7-356).
Sequence of RELA (p65) subunit of heterodimer;p50 subunit (Q04206 1-307, chain 1 of 2): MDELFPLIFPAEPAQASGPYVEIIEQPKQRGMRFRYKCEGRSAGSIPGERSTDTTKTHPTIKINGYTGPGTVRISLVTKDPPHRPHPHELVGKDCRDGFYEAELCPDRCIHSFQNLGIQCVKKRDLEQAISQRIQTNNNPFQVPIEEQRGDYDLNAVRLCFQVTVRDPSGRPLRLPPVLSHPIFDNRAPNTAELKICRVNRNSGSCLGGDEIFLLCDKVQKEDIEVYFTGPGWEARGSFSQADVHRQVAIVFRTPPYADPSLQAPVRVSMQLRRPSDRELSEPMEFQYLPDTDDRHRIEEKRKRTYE
Sequence of RELA (p65) subunit of heterodimer;p50 subunit (P19838 7-356, chain 2 of 2): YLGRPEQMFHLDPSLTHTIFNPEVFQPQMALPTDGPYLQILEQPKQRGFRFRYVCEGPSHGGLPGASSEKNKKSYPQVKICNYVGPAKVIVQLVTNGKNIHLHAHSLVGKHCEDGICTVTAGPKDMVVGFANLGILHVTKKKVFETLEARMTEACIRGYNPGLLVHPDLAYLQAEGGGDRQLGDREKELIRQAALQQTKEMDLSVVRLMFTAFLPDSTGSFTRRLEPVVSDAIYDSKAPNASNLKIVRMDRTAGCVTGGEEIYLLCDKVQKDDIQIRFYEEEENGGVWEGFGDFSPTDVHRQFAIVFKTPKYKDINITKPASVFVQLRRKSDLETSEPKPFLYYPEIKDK
In test [2] the target is RELA (p65) subunit of heterodimer;p52 subunit (Homo sapiens;Homo sapiens, UniProt Q04206;Q00653 1-307;4-332).
The target in the next test is T2, RELB subunit;p52 subunit (Homo sapiens;Homo sapiens, UniProt Q01201;Q00653 120-401;4-332).
T2 sequence 1: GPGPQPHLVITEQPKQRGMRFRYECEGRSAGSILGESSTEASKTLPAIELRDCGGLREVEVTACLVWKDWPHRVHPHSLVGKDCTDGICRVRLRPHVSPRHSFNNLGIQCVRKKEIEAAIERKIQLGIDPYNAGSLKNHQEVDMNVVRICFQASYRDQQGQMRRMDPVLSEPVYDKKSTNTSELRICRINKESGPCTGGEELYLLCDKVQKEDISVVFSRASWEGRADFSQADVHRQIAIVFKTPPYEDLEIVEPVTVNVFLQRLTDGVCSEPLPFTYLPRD
T2 sequence 2: T1 sequence

The target in test [3] is C-Rel subunit;p50 subunit (Homo sapiens;Homo sapiens, UniProt Q04864;P19838 1-285;7-356).
Test [4] has as its target T3, C-Rel subunit;p52 subunit (Homo sapiens;Homo sapiens, UniProt Q04864;Q00653 1-285;4-332).
T3 sequence 1: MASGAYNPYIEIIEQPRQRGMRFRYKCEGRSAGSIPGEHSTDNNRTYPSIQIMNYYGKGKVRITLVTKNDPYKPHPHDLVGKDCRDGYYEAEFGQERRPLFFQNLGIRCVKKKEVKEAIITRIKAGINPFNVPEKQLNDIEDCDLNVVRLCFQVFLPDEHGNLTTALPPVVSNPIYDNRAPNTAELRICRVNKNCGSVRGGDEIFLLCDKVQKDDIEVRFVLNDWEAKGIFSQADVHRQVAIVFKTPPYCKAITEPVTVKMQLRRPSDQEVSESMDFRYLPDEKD
T3 sequence 2: T1 sequence

Sequence of p50p50 homodimer (P19838 7-356): as the sequence (P19838 7-356, chain 2 of 2) above
Sequence of RELARELA (p65 homodimer) (Q04206 1-307): as the sequence (Q04206 1-307, chain 1 of 2) above

On to GAGGGCACCCT, for which the binding signal was -0.976 z-score in the test with RELARELA (p65 homodimer); -1.27 z-score with p50p50 homodimer; -0.651 z-score with p52p52 homodimer; -0.906 z-score in [1]; -0.74 z-score in test [2]; -0.75 z-score in the test with RELB subunit;p50 subunit. Moreover, the binding signal is -0.795 z-score with RELB subunit;p52 subunit, -1.04 z-score in test [3] and -0.757 z-score in test [4].

Take AGGTACATCCT: the binding signal is -0.603 z-score in the test with RELARELA (p65 homodimer); -0.00392 z-score with p50p50 homodimer; 0.047 z-score in the test with p52p52 homodimer; -0.495 z-score in [1]; -0.249 z-score in [2]; -0.147 z-score with RELB subunit;p50 subunit. Moreover, the binding signal with RELB subunit;p52 subunit is -0.293 z-score; in test [3], -0.674 z-score; in test [4], -0.415 z-score.

For the sequence AAGAACACCCC, the binding signal is -0.22 z-score with RELARELA (p65 homodimer); 0.317 z-score in the test with p50p50 homodimer; 0.0847 z-score in the test with p52p52 homodimer; 0.107 z-score in test [1]; 0.232 z-score in test [2]; 0.176 z-score with RELB subunit;p50 subunit. Moreover, the binding signal in the test with RELB subunit;p52 subunit was 0.504 z-score; in test [3] it was 0.232 z-score; in [4], 0.274 z-score.

With AAGAGATCCCT, the binding signal with RELARELA (p65 homodimer) was -0.452 z-score; with p50p50 homodimer, -0.0204 z-score; in the test with p52p52 homodimer it was -0.142 z-score; in test [1], -0.376 z-score; in [2] it was -0.411 z-score; in the test with RELB subunit;p50 subunit, 0.117 z-score. The binding signal with RELB subunit;p52 subunit is -0.279 z-score; in test [3], -0.41 z-score; in test [4], -0.484 z-score.

GAAGTTATCCC: the binding signal in the test with RELARELA (p65 homodimer) is -0.0836 z-score; in the test with p50p50 homodimer it was -0.295 z-score; with p52p52 homodimer, -0.152 z-score; in test [1], -0.31 z-score; in [2], -0.235 z-score; in the test with RELB subunit;p50 subunit, -0.113 z-score. Moreover, the binding signal with RELB subunit;p52 subunit was -0.152 z-score; in test [3], -0.126 z-score; in test [4], -0.251 z-score.

In the case of GGATTGTTCCC, the binding signal with RELARELA (p65 homodimer) is 0.75 z-score; in the test with p50p50 homodimer it was -0.265 z-score; in the test with p52p52 homodimer it was -0.233 z-score; in test [1], -0.0316 z-score; in [2], -0.0574 z-score; in the test with RELB subunit;p50 subunit, -0.257 z-score. In addition, the results for the binding signal (with RELB subunit;p52 subunit; in [3]; in test [4]) were -0.307 z-score, 0.0336 z-score and 0.152 z-score, respectively.

With AAATATGTCCT, the binding signal was -0.0065 z-score with RELARELA (p65 homodimer); -1.09 z-score in the test with p50p50 homodimer; -0.534 z-score in the test with p52p52 homodimer; -0.78 z-score in test [1]; -0.678 z-score in [2]; -0.828 z-score with RELB subunit;p50 subunit. Also, the binding signal with RELB subunit;p52 subunit is -0.738 z-score; in [3] it was -0.967 z-score; in test [4] it was -0.696 z-score.

With GGGATTCTCCC, the binding signal amounted to 2.28 z-score in the test with RELARELA (p65 homodimer); 0.737 z-score with p50p50 homodimer; 2.84 z-score in the test with p52p52 homodimer; 1.59 z-score in test [1]; 2.15 z-score in test [2]; 2.01 z-score with RELB subunit;p50 subunit. The binding signal with RELB subunit;p52 subunit was found to be 1.67 z-score; in [3], 1.41 z-score; in test [4], 2 z-score.

As to AAATAACCCCC, the binding signal in the test with RELARELA (p65 homodimer) came to 0.321 z-score; in the test with p50p50 homodimer, 1.39 z-score; with p52p52 homodimer, 1.6 z-score; in test [1], 1.69 z-score; in test [2], 1.48 z-score; in the test with RELB subunit;p50 subunit, 1.69 z-score. The binding signal came to 1.68 z-score in the test with RELB subunit;p52 subunit, 1.32 z-score in test [3] and 1.39 z-score in [4].

On to AAGAGGTTCCT, for which the binding signal is 0.0133 z-score with RELARELA (p65 homodimer); -1.79 z-score with p50p50 homodimer; -0.462 z-score with p52p52 homodimer; -0.943 z-score in test [1]; -0.822 z-score in test [2]; -0.701 z-score in the test with RELB subunit;p50 subunit. Besides, the binding signal in the test with RELB subunit;p52 subunit is -0.585 z-score; in test [3], -1.22 z-score; in test [4], -0.637 z-score.

Turning to AGATTCGCCCC, the binding signal worked out at 0.366 z-score with RELARELA (p65 homodimer); 0.156 z-score with p50p50 homodimer; 0.127 z-score in the test with p52p52 homodimer; 0.288 z-score in [1]; 0.219 z-score in test [2]; 0.292 z-score with RELB subunit;p50 subunit. Also, the binding signal in the test with RELB subunit;p52 subunit is 0.48 z-score; in [3], 0.611 z-score; in test [4], -0.0556 z-score.

In the case of GAAGACCTCCT, the binding signal is -0.649 z-score with RELARELA (p65 homodimer); -2.61 z-score in the test with p50p50 homodimer; -0.857 z-score in the test with p52p52 homodimer; -0.905 z-score in test [1]; -0.909 z-score in [2]; -1.23 z-score in the test with RELB subunit;p50 subunit. The figures for the binding signal (with RELB subunit;p52 subunit; in [3]; in [4]) were -0.869 z-score, -1.61 z-score and -0.944 z-score, respectively.

As to CAGTGACCCCT, the binding signal was -0.538 z-score with RELARELA (p65 homodimer); -0.115 z-score with p50p50 homodimer; -0.0283 z-score in the test with p52p52 homodimer; -0.321 z-score in test [1]; -0.373 z-score in test [2]; -0.303 z-score in the test with RELB subunit;p50 subunit. The binding signal is -0.116 z-score with RELB subunit;p52 subunit, -0.672 z-score in test [3] and -0.427 z-score in test [4].

For GAAAGTGCCCC, the binding signal with RELARELA (p65 homodimer) turned out to be 0.518 z-score; with p50p50 homodimer it was 0.277 z-score; with p52p52 homodimer, 0.105 z-score; in test [1], 0.655 z-score; in test [2], 0.365 z-score; in the test with RELB subunit;p50 subunit it was 0.443 z-score. Moreover, the binding signal in the test with RELB subunit;p52 subunit came out at 0.479 z-score; in test [3], 0.607 z-score; in [4], 0.511 z-score.
